From ChEMBL document CHEMBL3433997, “St. Jude Leishmania screening dataset” (2016) come the findings set out here.

Holding throughout (format): functional
In assay [1] the target is Solute carrier family 2, facilitated glucose transporter member 1 (Homo sapiens) (UniProt P11166). Description: ST_JUDE_LEISH: Cytotoxicity at 2uM final concentration against transgenic Leishmania Mexicana promastigotes LmGLUT1 that are glucose transport deficient and complemented with the human glucose transporter GLUT1. Activity is measured by DNA content using SYBR green in vitro.
Chain of Solute carrier family 2, facilitated glucose transporter member 1 (Homo sapiens) (P11166 whole entry): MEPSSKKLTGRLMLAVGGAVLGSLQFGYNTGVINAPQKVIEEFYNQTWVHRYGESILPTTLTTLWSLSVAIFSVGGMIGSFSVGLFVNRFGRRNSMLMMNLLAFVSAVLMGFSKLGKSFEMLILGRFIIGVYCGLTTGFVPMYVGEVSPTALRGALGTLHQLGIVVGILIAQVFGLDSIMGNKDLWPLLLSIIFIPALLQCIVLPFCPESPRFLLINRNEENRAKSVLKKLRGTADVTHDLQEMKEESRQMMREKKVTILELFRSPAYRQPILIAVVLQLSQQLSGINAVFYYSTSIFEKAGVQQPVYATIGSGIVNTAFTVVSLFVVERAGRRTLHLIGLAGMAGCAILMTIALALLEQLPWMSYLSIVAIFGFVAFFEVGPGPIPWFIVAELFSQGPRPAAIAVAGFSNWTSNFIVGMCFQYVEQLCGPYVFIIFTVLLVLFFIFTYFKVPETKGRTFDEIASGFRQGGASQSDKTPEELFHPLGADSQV

Assay [2] addresses Hexose transporter 1 (Plasmodium falciparum) (UniProt O97467). Description: ST_JUDE_LEISH: Cytotoxicity at 2uM final concentration against transgenic Leishmania Mexicana promastigotes LmPfHT that are glucose transport deficient and complemented with the Plasmodium falciparum hexose transporter. Activity is measured by DNA content using SYBR green in vitro.
Assay [3] deals with Glucose transporter (Leishmania mexicana) (UniProt O61059). Description: ST_JUDE_LEISH: Cytotoxicity at 2uM final concentration against transgenic Leishmania Mexicana promastigotes LmGT2 that are glucose transport deficient and complemented with the L. Mexicana glucose transporter 2. Activity is measured by DNA content using SYBR green in vitro.

As a reminder, the inhibition is the change of the read-out against control, counted positive when it falls. Consider `COc1ccccc1C1CCN(Cc2csc(NC(=O)c3ccc(-c4ccc(C(F)(F)F)cc4)cc3)n2)CC1`, for which the values for the inhibition in assay [1], in assay [2] and in assay [3] were 7.33%, 6.58% and 3.56%, respectively.

As to `O=c1cc(NCCCCNCc2cccc(C(F)(F)F)c2)[nH]c2ccccc12`, the figures for the inhibition in assay [1], in assay [2] and in assay [3] were 9.62%, 7.88% and 5.78%, respectively.

Regarding `N=C(N)NN=CC(=O)Nc1ccc(Cl)c(Cl)c1`, the inhibition in assay [1] was 0.13%; in assay [2], -1.4%; in assay [3], -1.96%.

Regarding `COc1ccc2ncc(F)c([C@H](O)CN3CCC(NCc4ccc5c(c4)NC(=O)CS5)CC3)c2c1`, the inhibition is -1.54% in assay [1], -0.25% in assay [2] and -1.73% in assay [3].

Consider `O=C1NC(=S)N/C1=C/C=C/c1ccc([N+](=O)[O-])o1`, for which the inhibition in assay [1] was determined as 27.9%; in assay [2], 30.9%; in assay [3], 5.12%.

For `COc1ccc2ncc(F)c([C@@H](O)CN3CCC(NCc4ccc5c(c4)NCCS5)CC3)c2n1`, the inhibition in assay [1] was 8.36%; in assay [2], 8.01%; in assay [3], -5.06%.

`O=S(=O)(c1cc(Cl)ccc1Cl)N1CCCCC(c2ccc(C(F)(F)F)cc2)=N1`: the inhibition came out at 0.47% in assay [1], 2.66% in assay [2] and 5.01% in assay [3].

As for `CNC(=O)c1cnc(Nc2ccc3[nH]c(=O)[nH]c3c2)nc1Nc1cccc(OC(C)C)c1`, the inhibition was -0.17% in assay [1], -0.76% in assay [2] and -0.26% in assay [3].

For `COc1ccc2c(=NN=C(C)c3ccccn3)cc(C)[nH]c2c1`, the results for the inhibition in assay [1], in assay [2] and in assay [3] were 5.68%, 9.51% and 4.08%, respectively.

For the compound `Cc1cccc2nc(-c3ccc(-c4cccc(NC(=O)Nc5ccc(Cl)cc5)c4)s3)[nH]c12`, the values for the inhibition in assay [1], in assay [2] and in assay [3] were 3.96%, 3.55% and 3.01%, respectively.

Consider `Cc1cc(NC(=O)c2cccs2)ccc1OC1CCN(Cc2ccc(F)cc2)CC1`, for which the inhibition in assay [1] worked out at 1.65%; in assay [2] it was 2.76%; in assay [3], 5.08%.

On to `Cc1cc(NC(=O)NCCN2CCC(NS(=O)(=O)c3ccccc3F)CC2)c2ccccc2n1`, for which the values for the inhibition in assay [1], in assay [2] and in assay [3] were 1.57%, 2.12% and 0.24%, respectively.

For the compound `CCCNC(=O)Nc1cc2cc(-c3ccc(CN4CCCC4)cc3)ccc2n2c(C)nnc12`, the values for the inhibition in assay [1], in assay [2] and in assay [3] were 4.57%, 3.01% and -1.87%, respectively.

In the case of `COc1nc(-n2ccc(=N)cc2)nc2ccccc12`, the inhibition in assay [1] was found to be 12.2%; in assay [2], 13.4%; in assay [3], 2.63%.

For the compound `c1ccc(CNCc2cccc(-c3ccc(-c4nc5ccccc5[nH]4)cc3)c2)cc1`, the results for the inhibition in assay [1], in assay [2] and in assay [3] were 6.45%, 4.96% and 7.51%, respectively.

In the case of `COc1cc2ncnc(Nc3ccc(OCc4ccccc4)c(C(F)(F)F)c3)c2cc1OC`, the inhibition in assay [1] came to 1.67%; in assay [2], 0.75%; in assay [3], 0.32%.

Take `CN(CCCN(C)c1cc(NC(=O)c2cccc(F)c2)ccn1)Cc1cccc(O)c1`: the inhibition is -2.2% in assay [1], 0.99% in assay [2] and -0.68% in assay [3].

`O=C(NC1CCN(Cc2ccccc2)CC1)c1csc2nc(-c3ccc(Cl)cc3)cn12`: the inhibition in assay [1] turned out to be 4.09%; in assay [2], 2.67%; in assay [3], 2.02%.

For `N#Cc1ccc2c(c1)CCN(CCC1CCC(NC(=O)/C=C/c3nc4ccccc4s3)CC1)CC2` (stereo not drawn), the inhibition in assay [1] was 1.83%; in assay [2], 0.31%; in assay [3], -0.08%.

As for `O=C(CN(c1cccc(C(F)(F)F)c1)S(=O)(=O)c1ccc(Cl)cc1)NCCC(c1ccccc1)c1ccccc1`, the inhibition in assay [1] was -0.18%; in assay [2] it was -0.47%; in assay [3], -2.89%.

As for `O=C1CCCN1CCCNCc1ccc(-c2ccc(-c3nc4cc(C(F)(F)F)ccc4[nH]3)s2)cc1`, the inhibition in assay [1] amounted to 4.04%; in assay [2], 1.98%; in assay [3], 3.27%.

In the case of `COc1ccc(Cc2c(C)nc3nc(N)nc(N)c3c2C)cc1`, the inhibition in assay [1] worked out at 39%; in assay [2], 38.2%; in assay [3], 34.5%.

Regarding `COc1ccc2nc3cc(Cl)ccc3c(NCCCN3CCNCC3)c2c1`, the figures for the inhibition in assay [1], in assay [2] and in assay [3] were 3.27%, 3.25% and 2.39%, respectively.

Regarding `CCCc1cc(Cc2cnc(N)nc2N)cc(CCC)c1OCCCCC(=O)O`, the inhibition worked out at 1.12% in assay [1], 1.3% in assay [2] and 0.16% in assay [3].

Consider `CCCC[C@H](NC(=O)OC(C)(C)C)C(=O)Nc1ccc(Cc2ccc(NC(=O)[C@H](CCCC)NC(=O)OC(C)(C)C)cc2)cc1`, for which the figures for the inhibition in assay [1], in assay [2] and in assay [3] were 4.27%, 4.02% and 4.58%, respectively.

On to `O=S(=O)(c1ccccc1)n1ccc2cc(Nc3ncnc4cc(C#C[C@H]5CCCN5)sc34)ccc21`, for which the inhibition was 2.91% in assay [1], 2.14% in assay [2] and -0.2% in assay [3].

As for `COc1cccc(-c2ccc(C(=O)NC3CCN(Cc4ccc(C(C)(C)C)cc4)CC3)s2)c1`, the inhibition in assay [1] was 0.02%; in assay [2], 0.82%; in assay [3], -1.18%.

Consider `O=C(Cn1cc(C(F)(F)F)cc(Cl)c1=O)N1CCN(S(=O)(=O)c2ccc(Cl)cc2)CC1`, for which the inhibition in assay [1] was 2.2%; in assay [2] it was 1.76%; in assay [3] it was -0.25%.

For `CN(C)CCNCc1cccc(-c2ccc3c(Nc4ccc(F)cc4Cl)ccnc3c2)c1`, the inhibition in assay [1] was 3.59%; in assay [2], 3.29%; in assay [3], 5.03%.

Turning to `CCN(CCCN1CCCCC1)c1nc(C)cc(Nc2ccc(Cl)cc2)n1`, the inhibition in assay [1] was 0.5%; in assay [2], -0.38%; in assay [3] it was 1.1%.

As to `Cc1ccc(O)cc1Nc1ccnc2cc(-c3csc(CN(C)CCN(C)C)n3)ccc12`, the inhibition in assay [1] is -0.07%; in assay [2], -0.87%; in assay [3], 0.38%.

In the case of `CC(C)c1ccc(-c2noc(SCC(=O)N3CCCCC3C)n2)cc1` (stereo not drawn), the inhibition was -2.1% in assay [1], 1.89% in assay [2] and -2.55% in assay [3].

With `Cc1cnc(N2CCN(CCCN3CCCC3)CC2)nc1Oc1ccc(-n2ccnc2)cc1`, the values for the inhibition in assay [1], in assay [2] and in assay [3] were 2.28%, 2% and 3.96%, respectively.

As to `O=C(Nc1ccc(F)c(F)c1)c1ccc(CN2CCCN(Cc3cccc(F)c3)CC2)cc1`, the values for the inhibition in assay [1], in assay [2] and in assay [3] were 0.07%, -0.34% and 1.29%, respectively.

On to `O=C(Nc1cccnc1)c1ccc(-c2cc3ccncc3cc2OC2CCNCC2)s1`, for which the inhibition in assay [1] amounted to 2.38%; in assay [2], 2.54%; in assay [3], 2.16%.

Turning to `Cc1[nH]c(C)c(Cc2ccc(Oc3ccc(OC(F)(F)F)cc3)cc2)c(=O)c1Br`, the inhibition in assay [1] was -0.67%; in assay [2], -0.95%; in assay [3], -3.03%.
